Compound activity as filed in PubChem.
D2 ag-1: HTS Assay for Allosteric Agonists of the Human D2 Dopamine Receptor: Primary Screen for Agonists; AID 485358, 2010; activation, % at 2 µM; D(2) dopamine receptor (Homo sapiens), P14416; hit rate 0.53% among 340,000; HEK293 T-REx D2 cells, calcium flux agonist mode;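 active means activation over 3 SD above normal in the single-dose calcium agonist read, cut at about 30% in these data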
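Calcium-flux readout, 1 cycle/sec over 180 s following compound pin transfer, in inducible HEK293 Trex D2 cells (force-coupled); dopamine controls included. Positive calcium responses during this window marked compounds as potential agonists.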
D2 PAM-1: HTS Assay for Positive Allosteric Modulators of the Human D2 Dopamine Receptor: Primary Screen for Potentiators; D(2) dopamine receptor (Homo sapiens), P14416; HEK293 T-REx D2, calcium flux, EC20 dopamine potentiation; potentiation, % at 10 µM; hit rate 0.34% among 340,000;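 active means potentiation over 3 SD above the plate norm, cut at about 30% in these data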
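Cells plated with tetracycline inducer and held overnight at 30 C; calcium dye loaded 30–90 min at room temperature; baseline taken, compound added and read 180 s; EC20 dopamine then added and read 180 s.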
D2 PAM-2: Beta-Arrestin HTS for Positive Allosteric Modulators of the Human D2 Dopamine Receptor: Potentiators | D(2) dopamine receptor (Homo sapiens), P14416 | DiscoveRx D2 beta-arrestin cells, luminescence, 90 min; 100% = 57 uM dopamine signal | potentiation, % (no concentration beside the values) | hit rate 0.23% among 360,000; in the data active means potentiation above about 50%; inconclusive means mostly about 30% to 49%
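PathHunter D2 cells, attached overnight at 37 deg C, received compound in DMSO plus dopamine at EC20 (50 nM final) for 90 min at 37 deg C. Beta-arrestin recruitment was read as luminescence after 1 h with detection reagent at ambient temperature.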
D2 antag: HTS Assay for Allosteric Antagonists of the Human D2 Dopamine Receptor: Primary Screen for Antagonists; HEK293 TREx D2 cells, calcium flux, dopamine EC80; inhibition, % at 10 µM; hit rate 2% among 340,000; in the data active means inhibition above about 30%; inactive means below that, where a call was filed
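Measurement of antagonist activity uses fluorescent calcium dye in inducible HEK293 T-REx D2 cells: 10 s baseline, compound addition with 180 s read, EC80 dopamine addition with a further 180 s read.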
D2 ag-2: Beta-Arrestin HTS for Positive Allosteric Modulators of the Human D2 Dopamine Receptor: Agonists; D(2) dopamine receptor (Homo sapiens), P14416; DiscoveRx PathHunter D2 beta-arrestin, luminescence, 90 min; 100% = 57 uM dopamine signal; activation, % (no concentration beside the values); hit rate 0.084% among 360,000; AID 624465, 2012; in the data active means activation above about 40%; inconclusive means between about 15% and that limit
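Agonist mode: compounds alone added to overnight-plated D2 PathHunter cells for 90 min at 37 C, with 57 uM final dopamine (EC100) defining full response. Beta-arrestin recruitment detected by chemiluminescent reagent, read after 1 h at ambient temperature.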
D3 arrestin ag: qHTS of D3 Dopamine Receptor Agonist: D3 Dopamine Receptor B-arrestin Agonist Confirmatory Assay; Potency, µM (series often up to 76.9 µM), usual class: activators; DiscoveRx D3 beta-arrestin cells, luminescence, 90 min; shares compounds with D2 ag-1; hit rate 4% among 2,300; AID 720506, 2013; further: nearly all actives have a fitted effect of over 70% in size
Target sequence (P35462 whole entry, looked up): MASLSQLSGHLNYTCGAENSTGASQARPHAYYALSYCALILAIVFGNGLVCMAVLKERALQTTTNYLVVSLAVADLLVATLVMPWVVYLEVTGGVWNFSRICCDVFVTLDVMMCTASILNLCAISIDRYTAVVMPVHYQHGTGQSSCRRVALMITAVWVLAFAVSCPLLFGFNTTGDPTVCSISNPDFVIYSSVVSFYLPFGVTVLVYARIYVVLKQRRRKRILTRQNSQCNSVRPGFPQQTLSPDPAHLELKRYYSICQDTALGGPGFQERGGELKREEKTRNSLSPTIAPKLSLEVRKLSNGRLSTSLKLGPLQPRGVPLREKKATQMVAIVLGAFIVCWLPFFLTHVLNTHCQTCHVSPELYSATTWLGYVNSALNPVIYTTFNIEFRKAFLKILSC
D2 ag-3: qHTS of D3 Dopamine Receptor Agonist: D2 Dopamine Receptor B-arrestin Agonist Counterscreen; DiscoveRx PathHunter D2 beta-arrestin, luminescence, 90 min; response scale: percent relative to full dopamine signal; hit rate 5.9% among 2,300; shares compounds with D2 ag-1; AID 720507, 2013; Potency, µM (doses to about 76.9 µM), hits mostly activators; further: nearly all actives have a fitted effect of over 70% in size
A number is an active result; – = inactive; ? = inconclusive; · = not tested or not shown. Shown are actives, neighbours in structure and some others; about 2.4% of the full set was active somewhere. Unless noted, the call rests on the fitted dose curve; in most records, active means well fitted activation curve with a large enough effect; inconclusive means small, poorly fitted or top-dose-only effect; inactive means flat fitted curve, though single readings scatter.

SMILES	D2 ag-1	D2 PAM-1	D2 PAM-2	D2 antag	D2 ag-2	D3 arrestin ag	D2 ag-3
CCN1CCC2(CC1)C(C#N)=C(N)Oc1c2sc2nc(C)cc(C)c12	67	–	–	53	–	–	–
Cc1ccccc1OCc1nc2ccc(S(=O)(=O)N3CCOCC3)cc2[nH]1	–	–	–	–	–	·	·
CCC(NC(C)C)C(O)c1ccc(O)c(O)c1 (centres undefined)	–	–	–	–	–	?	–
CC(C)Cc1ccc(C(C)C(=O)Nc2cccnc2)cc1 (centres undefined)	–	–	–	–	–	·	·
NNC(=O)CN1C(c2ccc(Cl)cc2)=Nc2ccc(Br)cc2C1c1ccccc1 (centres undefined)	–	–	–	·	–	·	·
CC1=C(C(=O)OC2CCCCC2)C(c2cccnc2)n2nnnc2N1 (centres undefined)	61	–	–	–	–	–	–
CCCOc1ccc(C2c3c(-c4ccccc4O)n[nH]c3C(=O)N2CCCOCC)cc1OCC (centres undefined)	·	–	·	·	·	·	·
CC(C)NCC1CCc2cc(CO)c([N+](=O)[O-])cc2N1 (centres undefined)	42	–	–	–	–	–	–
O=C(c1cccs1)N1CCN(Cc2ccccc2)CC1	74.8	–	–	63.9	40.7	?	?
COc1ccc(C2c3c(-c4ccccc4)n[nH]c3C(=O)N2c2ccc(C(=O)O)cc2)cc1 (centres undefined)	–	–	–	39	–	–	–
CCOC(=O)NC(=O)/C(C#N)=N\Nc1cccc(Cl)c1	–	–	–	38	–	–	–
Cc1ccc(C(=O)NCCc2ccc(S(N)(=O)=O)cc2)cc1[N+](=O)[O-]	–	–	–	–	–	–	–
CC(C)(C)c1cc(CCC(=O)NNC(=S)NC(=O)c2ccccc2)cc(C(C)(C)C)c1O	·	·	–	·	–	–	–
COc1cccc(N2CCN(Cc3nc(N)nc(N4CCCc5ccccc54)n3)CC2)c1	56	–	–	59	?	–	?
O=C(COc1ccc(Cl)cc1)NCC(c1ccco1)S(=O)(=O)c1ccc(Cl)cc1 (centres undefined)	–	–	·	·	·	·	·
CC(C)(C)SCCNC(=O)c1ccc(CN2CCc3ccccc3C2)cc1	34	–	–	–	–	–	–
CCN1CCN(CCOc2cccc(Cl)c2Cl)CC1	–	–	–	–	–	·	·
CCOCCc1nn2c(=O)cc(COC(=O)c3ccc(NC(=O)c4ccc(F)cc4)cc3)nc2s1	–	–	·	·	·	·	·
COc1cc(NC(=O)NCCN2CCN(c3ccccc3)CC2)cc(OC)c1OC	75	–	–	76	–	–	?
COc1cccc(OCC(O)CN2CCN(c3ncccn3)CC2)c1 (centres undefined)	78	–	–	69	?	–	?
CCOC(=O)C1CCN(C(=O)CSc2n[nH]c(-c3ccccc3Cl)n2)CC1	–	–	·	·	·	·	·
COc1cccc(OCC(O)CN2CCN(c3ccccc3)CC2)c1 (centres undefined)	79	–	–	83	?	?	?
CC(=O)Nc1ccc(C(=O)CSc2nnc3cc(C)c4ccccc4n23)cc1	–	–	·	·	·	·	·
C=CCC(=O)NC1CC(C)(C)Cc2c1cnn2-c1ccc(C)cc1 (centres undefined)	72	–	–	–	–	–	–
COc1ccc(N(CC(=O)Nc2cccc(Cl)c2C)S(=O)(=O)c2c(C)nn(C)c2C)cc1	–	–	·	·	·	·	·
SMILES	D2 ag-1	D2 PAM-1	D2 PAM-2	D2 antag	D2 ag-2	D3 arrestin ag	D2 ag-3
COc1cc(-c2nnc(NC(=O)CCS(=O)(=O)c3ccccc3)o2)cc(OC)c1OC	–	–	–	41	–	–	–
CN(CCNC(=O)C1CCC(=O)N(Cc2ccc(Cl)cc2)C1)CCc1ccccc1 (centres undefined)	44.5	–	–	–	–	–	–
CN(C)c1ccc(NC(=O)CN2CCN(CC(=O)Nc3ccc(Br)cc3)CC2)cc1	–	–	·	·	·	·	·
O=C(COc1cccc(F)c1)NNC(=O)Cc1ccc(S(=O)(=O)N2CCOCC2)s1	–	–	–	–	–	–	–
Cc1nn(-c2ccccc2)c(Cl)c1C(=O)NNC(=O)c1ccncc1	–	–	–	–	–	–	–
CCC1(C)NC(=O)N(CC(=O)N2CCC(Cc3ccccc3)CC2)C1=O (centres undefined)	–	–	–	–	–	·	·
OCc1cnc(SCc2ccccc2)n1Cc1ccccc1	–	–	–	–	–	·	·
COc1cccc(-c2ccc3nnc(SCC(=O)N4CCCC4)n3n2)c1	–	–	–	–	–	·	·
CCOC(=O)N1CCC(N(CCCOC)C(=O)Nc2ccc(CC)cc2)CC1	–	–	–	–	–	–	–
Oc1cc2c(cc1CN1CCN(c3ncccn3)CC1)OCO2	86	–	?	83	96	?	0.56µM
CC(Oc1cc2oc(=O)cc(-c3ccccc3)c2cc1Cl)C(=O)NCC1CCC(C(=O)O)CC1 (centres undefined)	43	–	–	43	–	–	–
COc1cc(-c2nnc(NC(=O)CCS(=O)(=O)c3ccc(F)cc3)o2)cc(OC)c1OC	–	–	–	–	–	·	·
COc1cc(C(=O)Nc2ccc(S(=O)(=O)NC(C)(C)C)cc2)cc(OC)c1OC	–	–	–	–	–	·	·
O=C(COC(=O)CCc1c[nH]c2ccccc12)NCc1ccc2c(c1)OCO2	74	–	–	–	–	–	–
Cc1nc2ccccc2nc(=O)c1NNc1ccccc1	75	–	–	–	–	–	–
O=C(NCCc1ccccc1)c1nc2nc(-c3cccs3)cc(C(F)(F)F)n2n1	–	–	–	40	–	–	–
CC(C)N(C(=O)Nc1ccc2nsnc2c1)C(C)C	53	–	–	–	–	?	–
O=C(O)CNC(=O)c1ccc(NC(=O)/C(=C/c2cccc([N+](=O)[O-])c2)NC(=O)c2ccco2)cc1	47	–	–	–	–	–	–
CCN1CCN(c2ncnc3scc(-c4ccc(OC)cc4)c23)CC1	41	–	–	–	78	–	40µM
O=C(NCCN1CCN(c2ccccc2)CC1)Nc1ccccc1Br	59	–	–	76	–	–	–
